# Results from PubChem BioAssay (NCI).
# Values joined by “and” are separate entries in the source; they are usually repeats but may differ in a detail not shown here. Identical values can stand only once. Compounds without any hit were thinned out: in the full panel of roughly 83,000, 20% have a hit.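 48-hour exposure, single concentration, 96-well plates; percent growth endpoint where 0 means no net growth. Active: below 10.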 Active and inactive are the calls of the source.
# What was measured:
# Experiment in all cases: NCI-60 one-dose screen, 48 h (100 = growth as untreated, 0 = no growth, -100 = all killed)
# [1] = system: SR leukemia
# [2] = system: RPMI-8226 leukemia
# [3] = system: OVCAR-8 ovarian
# [4] = system: OVCAR-5 ovarian
# [5] = system: OVCAR-4 ovarian
# [6] = system: SK-OV-3 ovarian
# [7] = system: IGROV1 ovarian
# [8] = system: OVCAR-3 ovarian
# [9] = system: HS 578T breast
# [10] = system: NCI/ADR-RES ovarian
# [11] = system: T-47D breast
# [12] = system: BT-549 breast
# [13] = system: MDA-MB-435 melanoma
# [14] = system: SW-620 colon
# [15] = system: MCF7 breast
# [16] = system: HCT-116 colon
# [17] = system: HCC-2998 colon
# [18] = system: KM12 colon
structure (smiles),measurement,setting,value
CC(C)CNC(=O)c1ccccc1C(=O)NC1(C(=O)NCC(C)C)CCCC1,growth,[1]; 10 µM unless noted,110% (inactive) and 90.5% (inactive)
same,growth,[2]; 10 µM unless noted,105% (inactive)
same,growth,[3]; 10 µM unless noted,101% (inactive) and 104% (inactive)
same,growth,[4]; 10 µM unless noted,98.6% (inactive) and 98.3% (inactive)
same,growth,[5]; 10 µM unless noted,107% (inactive) and 111% (inactive)
same,growth,[6]; 10 µM unless noted,107% (inactive) and 99.5% (inactive)
same,growth,[7]; 10 µM unless noted,111% (inactive) and 102% (inactive)
same,growth,[8]; 10 µM unless noted,116% (inactive) and 109% (inactive)
same,growth,[9]; 10 µM unless noted,110% (inactive) and 105% (inactive)
same,growth,[10]; 10 µM unless noted,106% (inactive) and 105% (inactive)
same,growth,[11]; 10 µM unless noted,106% (inactive) and 95.5% (inactive)
same,growth,[12]; 10 µM unless noted,122% (inactive) and 115% (inactive)
same,growth,[13]; 10 µM unless noted,101% (inactive) and 105% (inactive)
same,growth,[14]; 10 µM unless noted,102% (inactive) and 106% (inactive)
same,growth,[15]; 10 µM unless noted,103% (inactive) and 106% (inactive)
same,growth,[16]; 10 µM unless noted,106% (inactive) and 104% (inactive)
same,growth,[17]; 10 µM unless noted,101% (inactive) and 103% (inactive)
O=[N+]([O-])c1ccccc1N(S(=O)(=O)c1ccccc1)S(=O)(=O)c1ccccc1,growth,[1]; 10 µM unless noted,85.8% (inactive) and 101% (inactive)
same,growth,[2]; 10 µM unless noted,85.4% (inactive) and 90.4% (inactive)
same,growth,[3]; 10 µM unless noted,98.2% (inactive) and 95.6% (inactive)
same,growth,[4]; 10 µM unless noted,105% (inactive) and 101% (inactive)
same,growth,[5]; 10 µM unless noted,115% (inactive)
same,growth,[6]; 10 µM unless noted,109% (inactive) and 111% (inactive)
same,growth,[7]; 10 µM unless noted,99.2% (inactive) and 96.7% (inactive)
same,growth,[8]; 10 µM unless noted,107% (inactive) and 93.5% (inactive)
same,growth,[9]; 10 µM unless noted,113% (inactive)
same,growth,[10]; 10 µM unless noted,98.9% (inactive) and 86.3% (inactive)
same,growth,[11]; 10 µM unless noted,105% (inactive) and 92.7% (inactive)
same,growth,[12]; 10 µM unless noted,106% (inactive)
same,growth,[13]; 10 µM unless noted,100% (inactive) and 98.1% (inactive)
same,growth,[14]; 10 µM unless noted,102% (inactive) and 97.3% (inactive)
same,growth,[15]; 10 µM unless noted,127% (inactive)
same,growth,[16]; 10 µM unless noted,110% (inactive) and 91.4% (inactive)
same,growth,[17]; 10 µM unless noted,101% (inactive) and 106% (inactive)
same,growth,[18]; 10 µM unless noted,96.1% (inactive) and 92% (inactive)
CCc1ccccc1-n1c(N)c(C#N)c(-c2ccc(OC)c(OC)c2)c(C#N)c1=O,growth,[1]; 10 µM unless noted,83% [100 µM] (inactive)
same,growth,[2]; 10 µM,112% (inactive)
same,growth,[2]; 100 µM,87.7% (inactive)
same,growth,[3]; 10 µM,109% (inactive)
same,growth,[3]; 100 µM,-24.4% (active)
same,growth,[5]; 10 µM,113% (inactive)
same,growth,[5]; 100 µM,28% (inactive)
same,growth,[6]; 10 µM,111% (inactive)
same,growth,[6]; 100 µM,-20.7% (active)
same,growth,[8]; 10 µM,113% (inactive)
same,growth,[8]; 100 µM,13.4% (inactive)
same,growth,[9]; 10 µM,116% (inactive)
same,growth,[9]; 100 µM,27.2% (inactive)
same,growth,[10]; 10 µM,111% (inactive)
same,growth,[10]; 100 µM,22.1% (inactive)
same,growth,[12]; 10 µM,109% (inactive)
same,growth,[12]; 100 µM,-17.8% (active)
same,growth,[13]; 10 µM,113% (inactive)
same,growth,[13]; 100 µM,82.5% (inactive)
same,growth,[14]; 10 µM,116% (inactive)
same,growth,[14]; 100 µM,86.4% (inactive)
same,growth,[15]; 10 µM,115% (inactive)
same,growth,[15]; 100 µM,10.4% (inactive)
same,growth,[16]; 10 µM,110% (inactive)
same,growth,[16]; 100 µM,27.8% (inactive)
same,growth,[17]; 10 µM,122% (inactive)
same,growth,[17]; 100 µM,79.6% (inactive)
same,growth,[18]; 10 µM,99.3% (inactive)
same,growth,[18]; 100 µM,45.6% (inactive)
COc1cc(-c2nccc3cc4c(cc23)OCO4)cc(OC)c1OC,growth,[1]; 10 µM unless noted,18.5% (inactive) and 35.6% (inactive)
same,growth,[2]; 10 µM unless noted,37.5% (inactive)
same,growth,[3]; 10 µM unless noted,48.9% (inactive) and 35.2% (inactive)
same,growth,[4]; 10 µM unless noted,66.4% (inactive) and 73.5% (inactive)
same,growth,[5]; 10 µM unless noted,79.2% (inactive) and 69% (inactive)
same,growth,[6]; 10 µM unless noted,23.7% (inactive) and 9.08% (active)
same,growth,[7]; 10 µM unless noted,45.8% (inactive) and 37.7% (inactive)
same,growth,[8]; 10 µM unless noted,-9.95% (active) and -25.2% (active)
same,growth,[9]; 10 µM unless noted,18.7% (inactive) and 53.8% (inactive)
same,growth,[10]; 10 µM unless noted,-3.6% (active) and 8.92% (active)
same,growth,[11]; 10 µM unless noted,27.6% (inactive) and 31.9% (inactive)
same,growth,[12]; 10 µM unless noted,56.8% (inactive)
same,growth,[13]; 10 µM unless noted,-14.5% (active) and -22.9% (active)
same,growth,[14]; 10 µM unless noted,16.7% (inactive) and 17.5% (inactive)
same,growth,[15]; 10 µM unless noted,20.9% (inactive) and 16.7% (inactive)
same,growth,[16]; 10 µM unless noted,18.7% (inactive) and 25.3% (inactive)
same,growth,[17]; 10 µM unless noted,59.8% (inactive) and 48.4% (inactive)
same,growth,[18]; 10 µM unless noted,32.3% (inactive) and 25% (inactive)
CCOC(=O)C(CNc1ccccc1)C(=O)OCC,growth,[1]; 10 µM unless noted,97% (inactive)
same,growth,[2]; 10 µM unless noted,95.1% (inactive)
same,growth,[3]; 10 µM unless noted,98.2% (inactive)
same,growth,[4]; 10 µM unless noted,102% (inactive)
same,growth,[5]; 10 µM unless noted,107% (inactive)
same,growth,[6]; 10 µM unless noted,98.9% (inactive)
same,growth,[7]; 10 µM unless noted,101% (inactive)
same,growth,[8]; 10 µM unless noted,105% (inactive)
same,growth,[9]; 10 µM unless noted,109% (inactive)
same,growth,[10]; 10 µM unless noted,103% (inactive)
same,growth,[11]; 10 µM unless noted,105% (inactive)
same,growth,[12]; 10 µM unless noted,104% (inactive)
same,growth,[13]; 10 µM unless noted,108% (inactive)
same,growth,[14]; 10 µM unless noted,104% (inactive)
same,growth,[15]; 10 µM unless noted,99.5% (inactive)
same,growth,[16]; 10 µM unless noted,104% (inactive)
same,growth,[17]; 10 µM unless noted,102% (inactive)
same,growth,[18]; 10 µM unless noted,106% (inactive)
CCCCCCCCCCCCCCCc1ccc(Cl)c(O)c1Cl (tested in a mixture with another compound),growth,[1]; 0.25 µM,4.53% (active)
same,growth,[1]; 10 µM,79.6% (inactive)
same,growth,[2]; 10 µM unless noted,29.8% [0.25 µM] (inactive)
same,growth,[3]; 0.25 µM,36% (inactive)
same,growth,[3]; 10 µM,92.2% (inactive)
same,growth,[4]; 0.25 µM,78.5% (inactive)
same,growth,[4]; 10 µM,106% (inactive)
same,growth,[5]; 0.25 µM,65% (inactive)
same,growth,[5]; 10 µM,115% (inactive)
same,growth,[6]; 0.25 µM,53.5% (inactive)
same,growth,[6]; 10 µM,111% (inactive)
same,growth,[7]; 0.25 µM,28.7% (inactive)
same,growth,[7]; 10 µM,97.4% (inactive)
same,growth,[8]; 0.25 µM,65.3% (inactive)
same,growth,[8]; 10 µM,112% (inactive)
same,growth,[9]; 0.25 µM,63.9% (inactive)
same,growth,[9]; 10 µM,105% (inactive)
same,growth,[10]; 0.25 µM,94.8% (inactive)
same,growth,[10]; 10 µM,96.5% (inactive)
same,growth,[11]; 0.25 µM,35.5% (inactive)
same,growth,[11]; 10 µM,85.4% (inactive)
same,growth,[12]; 0.25 µM,66.2% (inactive)
same,growth,[12]; 10 µM,103% (inactive)
same,growth,[13]; 0.25 µM,56% (inactive)
same,growth,[13]; 10 µM,103% (inactive)
same,growth,[14]; 0.25 µM,24.4% (inactive)
same,growth,[14]; 10 µM,101% (inactive)
same,growth,[15]; 0.25 µM,16.4% (inactive)
same,growth,[15]; 10 µM,112% (inactive)
same,growth,[16]; 0.25 µM,21.4% (inactive)
same,growth,[16]; 10 µM,75.7% (inactive)
same,growth,[17]; 0.25 µM,38.6% (inactive)
same,growth,[17]; 10 µM,116% (inactive)
same,growth,[18]; 0.25 µM,46% (inactive)
same,growth,[18]; 10 µM,96.7% (inactive)
OCCN1CCN(CCO)CC1,growth,[1]; 10 µM unless noted,99.5% (inactive) and 117% (inactive) and 98.8% (inactive)
same,growth,[2]; 10 µM unless noted,100% (inactive) and 95.5% (inactive)
same,growth,[3]; 10 µM unless noted,101% (inactive) and 97.4% (inactive)
same,growth,[4]; 10 µM unless noted,111% (inactive) and 91.2% (inactive) and 105% (inactive)
same,growth,[5]; 10 µM unless noted,124% (inactive) and 97.7% (inactive)
same,growth,[6]; 10 µM unless noted,104% (inactive) and 106% (inactive) and 109% (inactive)
same,growth,[7]; 10 µM unless noted,113% (inactive) and 90.8% (inactive) and 112% (inactive)
same,growth,[8]; 10 µM unless noted,119% (inactive) and 108% (inactive) and 109% (inactive)
same,growth,[9]; 10 µM unless noted,106% (inactive) and 98.7% (inactive) and 112% (inactive)
same,growth,[10]; 10 µM unless noted,100% (inactive) and 94% (inactive) and 120% (inactive)
same,growth,[11]; 10 µM unless noted,89.8% (inactive) and 86% (inactive) and 118% (inactive)
same,growth,[12]; 10 µM unless noted,110% (inactive) and 89.5% (inactive) and 102% (inactive)
same,growth,[13]; 10 µM unless noted,113% (inactive) and 99.8% (inactive) and 115% (inactive)
same,growth,[14]; 10 µM unless noted,99.5% (inactive) and 103% (inactive)
same,growth,[15]; 10 µM unless noted,95.5% (inactive) and 95.1% (inactive) and 107% (inactive)
same,growth,[16]; 10 µM unless noted,104% (inactive) and 87.9% (inactive) and 98.8% (inactive)
same,growth,[17]; 10 µM unless noted,102% (inactive) and 95.7% (inactive) and 107% (inactive)
same,growth,[18]; 10 µM unless noted,108% (inactive) and 96.8% (inactive) and 109% (inactive)
CN(C)CCCNC1=C(Cl)C(=O)c2ccccc2C1=O,growth,[1]; 10 µM unless noted,-18.8% (active)
same,growth,[2]; 10 µM unless noted,65% (inactive) and 45.5% (inactive)
same,growth,[3]; 10 µM unless noted,68% (inactive) and -60.7% (active)
same,growth,[4]; 10 µM unless noted,98.4% (inactive) and 98.8% (inactive)
same,growth,[5]; 10 µM unless noted,17.7% (inactive) and -100% (active)
same,growth,[6]; 10 µM unless noted,88.9% (inactive) and 95.9% (inactive)
same,growth,[7]; 10 µM unless noted,-52.5% (active) and -98.8% (active)
same,growth,[8]; 10 µM unless noted,19.8% (inactive) and -44.6% (active)
same,growth,[9]; 10 µM unless noted,9.81% (active)
same,growth,[10]; 10 µM unless noted,103% (inactive) and 78.7% (inactive)
same,growth,[11]; 10 µM unless noted,65.3% (inactive) and 32% (inactive)
same,growth,[12]; 10 µM unless noted,96.8% (inactive) and 93% (inactive)
same,growth,[13]; 10 µM unless noted,-88.6% (active) and -88.2% (active)
same,growth,[14]; 10 µM unless noted,-63% (active) and -57.8% (active)
same,growth,[15]; 10 µM unless noted,45.4% (inactive) and 5.05% (active)
same,growth,[16]; 10 µM unless noted,47.2% (inactive) and 4.88% (active)
same,growth,[17]; 10 µM unless noted,-0.125% (active) and -63.6% (active)
same,growth,[18]; 10 µM unless noted,83.3% (inactive) and 40.7% (inactive)
